D1 agonist: human D1 receptor agonism; activation, % at 2 µM; hit rate 1% among 360,000; HEK293 T-REx D1 cells, calcium flux, agonist mode; AID 504660
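Inducible HEK293 T-REx D1 cells, force-coupled to calcium signalling, were plated at 4000 cells/well with tetracycline and held overnight at 30 C. After no-wash calcium dye loading, compound-evoked calcium rise over 180 s flagged agonists.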
TRHR ag: activates the human TRH receptor; TRHR cells, calcium flux fluo-8, FDSS agonist mode; activation, % at 2 µM; hit rate 0.18% among 360,000; P34981
Target sequence (P34981 whole entry, looked up): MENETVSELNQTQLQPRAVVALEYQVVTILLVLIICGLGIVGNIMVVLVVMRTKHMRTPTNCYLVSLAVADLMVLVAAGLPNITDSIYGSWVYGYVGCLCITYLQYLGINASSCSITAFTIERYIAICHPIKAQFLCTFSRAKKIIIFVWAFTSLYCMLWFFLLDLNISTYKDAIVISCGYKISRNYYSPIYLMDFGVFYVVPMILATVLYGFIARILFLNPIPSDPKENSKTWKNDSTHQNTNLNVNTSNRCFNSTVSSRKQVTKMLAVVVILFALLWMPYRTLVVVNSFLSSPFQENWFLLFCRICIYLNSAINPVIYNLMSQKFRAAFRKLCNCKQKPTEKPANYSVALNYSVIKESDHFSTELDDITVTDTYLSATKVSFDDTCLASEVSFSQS
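Steps: seed TRHR cells overnight; add fluo-8 no-wash Ca dye, RT 30 min–1.5 h; record 10 s baseline; pin-transfer compounds; monitor fluorescence 1 cycle/s for the agonist window. Calcium increases flag candidate agonists.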
TRHR PAM: allosteric enhancers of human TRH receptor | P34981 | TRHR cells, fluo-8 calcium fluorescence, EC20 TRH enhancement | enhancement, % at 2 µM | hit rate 0.66% among 360,000 | AID 493056; in the data active means enhancement above about 30%
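TRHR-expressing cells loaded with fluo-8 calcium dye were read kinetically (ex 480/em 530) during compound addition, then stimulated with an EC20 of TRH (10 nM final). Enhancement of the Gq-mediated intracellular calcium response was scored.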
D1 antagonist: antagonists of human D1 dopamine receptor. hit rate 3.2% among 360,000. P21728. activity change, negative = inhibition, % at 10 µM. HEK293 TREx D1 cells, calcium flux, dopamine EC80; active compounds read low; in the data active means activity change below about -30%
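Allosteric or orthosteric antagonism assessed as attenuation of the calcium response to EC80 dopamine, added 180 s after compound, in induced HEK293 Trex D1 cells loaded with no-wash calcium dye.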
D1 PAM: human D1 dopamine receptor positive modulation. P21728. hit rate 0.036% among 360,000. HEK293 TREx D1 cells, calcium flux, dopamine EC20 potentiation. AID 504651. potentiation, % at 10 µM; in the data active means potentiation above about 30%
Each line names hits and unclear results; the compound was inactive in the other large screens; ! = not active in a repeat. This is a sample that favours compounds with a hit; in the whole collection about 4.7% have one here. Unless noted, no stated cut-off is given here; in the data, active means activation above about 30%; inactive means the rest.

CCOc1ccccc1NC(=O)CCc1c(C)nn(-c2ccc(N3CCOCC3)nn2)c1C	D1 antagonist -67.9
COc1ccc(C(=O)OCc2cc(=O)n3c(C)csc3n2)cc1F	none
Cn1cc(C=C2C(=O)CC(C)(C)CC2=O)c2ccccc21	none
COc1ccc(C)cc1NC(=O)C(NS(=O)(=O)c1cccs1)c1ccccc1 (stereo not drawn)	D1 antagonist -35.5
CCN1C(=O)c2ccccc2Sc2ccc(C(=O)NCCCN3CCOCC3)cc21	TRHR PAM 31.6
Cc1cc(C)cc(N2CCn3c2nc2c3c(=O)n(Cc3c(F)cccc3Cl)c(=O)n2C)c1	D1 antagonist -30.7
Cn1c(=O)n(C)c2cc(N3CCCCC3)c(NC(=O)c3c(F)cccc3F)cc21	none
COc1ccc(-n2ccnc(NCCc3ccc(S(N)(=O)=O)cc3)c2=O)cc1	none
COc1ccc(NC(=O)CCn2cnnn2)cc1	none
CCN1CCN(C(c2ccc(Cl)cc2)c2c(O)cc(C)n(CCOC)c2=O)CC1 (stereo not drawn)	D1 antagonist -39
COc1cc(-c2nnc(SCC(=O)NC3CCCC3)n2C)cc(OC)c1O	D1 antagonist -41
CC(=O)Nc1cc(C(=O)O)ccc1S(=O)(=O)c1ccc(C)cc1	none
Cc1ccc(-n2nnnc2SCC(=O)Nc2cc(C)on2)c(C)c1	none
CC(=O)c1cc(-c2ccccc2)n(CC(=O)Nc2cccc(C)c2)c1C	none
Cc1c(N(C)C)nc2ccccc2c1N	none
CSc1ccc(CNCc2ccc3c(c2)OCO3)cc1	D1 agonist 36
Cc1cc(C)c(C(=O)N(C)CC2CCCN(CCc3ccccc3F)C2)o1 (stereo not drawn)	D1 antagonist -66.9
COc1cccc(CNC(=O)CCc2c(C)nn(-c3ccc(N4CCCC4)nn3)c2C)c1	D1 antagonist -40.5
CCCCCCCCC1=NCCc2c1[nH]c1ccccc21	D1 agonist 38.2
Cn1c(=O)cc2c3c(c(N4CCCCC4)ccc31)C(=O)c1ccccc1-2	none
COc1cccc(CNC(=O)[C@@H](C)N2C(=O)N3CCc4c([nH]c5ccc(OC)cc45)C3(C)C2=O)c1 (stereo partly drawn)	none
Cc1cn2c(=O)c(S(=O)(=O)Nc3ccc(OC(F)(F)F)cc3)c(C)nc2s1	none
Cc1cc(NCc2ccccc2)c2ccccc2n1	none
CCOc1ccc(C(C)NC(=S)NCc2ccc(F)cc2)cc1 (stereo not drawn)	D1 agonist 59
CN1C(=O)C2(c3ccccc31)c1c(oc3ccccc3c1=O)C(=O)N2CCCO (stereo not drawn)	D1 antagonist -31
COc1cccc(NC(=S)N(CCC(C)C)C(C)c2ccncc2)c1 (stereo not drawn)	none
Cc1c(C(=O)NCc2c(F)cc(F)cc2F)oc2ccc(S(=O)(=O)N3CCOCC3)cc12	D1 antagonist -45
COc1cc(NC(=O)c2cccs2)c(OC)cc1NC(=O)Nc1ccc(F)cc1	D1 antagonist -45
COc1ccc(NC(=O)CN(C)S(=O)(=O)c2ccc3c(c2)CCCN3C(C)=O)cc1	D1 antagonist -42.5!
COc1ccc(NC(=O)C2=C(C)Nc3nc(CCCO)nn3C2c2ccc(O)cc2)cc1 (stereo not drawn)	none
Cc1[nH]c2ccccc2c1/C=C/C(=O)c1ccncc1	D1 agonist 55
Cc1cccc(N(C)S(=O)(=O)c2nnc(NC(=O)C(C)(C)C)s2)c1	none
Cc1nnc(N2CCC(C(=O)N3CCCCC3)CC2)c2nn(-c3ccccc3)c(C)c12	none
CCC(=O)N(CCC1(C(C)C)CCOC(C)(C)C1)C(C)c1cccs1 (stereo not drawn)	none
CN(Cc1ccccc1)c1ccc(-c2nc(-c3ccco3)no2)cc1[N+](=O)[O-]	none
Cc1ccc(-n2[nH]c(C)c(C=Nc3ccc(Br)cn3)c2=O)cc1	D1 antagonist -33
Cc1cc(/C=C2\C(=N)N3C(SCc4ccccc4)=NSC3=NC2=O)c(C)n1Cc1ccccc1	none
O=C(CN(Cc1ccccc1)S(=O)(=O)c1cccc(C(F)(F)F)c1)NC1CCCCC1	D1 antagonist -31
CCn1nc([N+](=O)[O-])c(C(C#N)c2nc3cc(C(F)(F)F)ccc3s2)c(Cl)c1=O (stereo not drawn)	D1 antagonist -38
O=C(CNc1ccccc1)N/N=C/c1cc([N+](=O)[O-])ccc1N1CCCC1	D1 antagonist -31
O=C(Cc1ccc(Cl)cc1)Nc1ccc(N2CCCC2)cc1	none
COc1ccc(NC(=O)CSc2nc(-c3ccco3)cc(C(F)(F)F)n2)cc1OC	D1 antagonist -30
CC(C)(C)NC(=O)CN(Cc1ccco1)C(=O)CCC(=O)Nc1nccs1	D1 antagonist -31
CC(=O)Nc1ccc(S(=O)(=O)N2CCN=C2SCc2ccc(F)cc2)cc1	D1 agonist 37
CCn1c(CNC(=O)C23CC4CC(CC(C4)C2)C3)nnc1SCC(=O)Nc1ccc(C)cc1	none
CCn1c(C(=O)N2CCC(C(=O)N3CCN(c4cccc(C)c4C)CC3)CC2)cc2sccc21	none
CC(C)N(C(=O)CSc1ccc(S(=O)(=O)N2CCCCC2)cn1)c1ccccc1	D1 antagonist -37
N#Cc1ccsc1NC(=O)c1cccc([N+](=O)[O-])c1	none
O=C(Cc1ccccc1)Nc1sc2c(c1C(=O)Nc1ccccc1Cl)CCCCC2	TRHR PAM 33
CCCCOc1ccc(C(=O)N2CCN(CCc3ccncc3)CC2)cc1	none
COc1ccc(CCNc2ncnc3onc(C)c23)c(OC)c1	D1 antagonist -45
COc1cc(NC(=O)c2ccc3c(c2)OCO3)c2ncccc2c1	D1 antagonist -30.7
CCOC(=O)c1c(-c2ccccc2)oc2ccc(N(C(C)=O)S(=O)(=O)c3ccc(CC)cc3)cc12	none
COc1ccc(C2C=C(c3ccc(C)cc3)Nc3c(C(=O)Nc4ccccc4)cnn32)cc1 (stereo not drawn)	none
CCOC(=O)C1=C(C)N=c2s/c(=C\c3ccc(OCC(=O)O)cc3)c(=O)n2C1c1ccccc1OC (stereo not drawn)	none
Cc1ccc(-n2ncc3c(N4CCC(C)CC4)ncnc32)cc1C	none
CC(C)CCn1c(=O)c2sccc2n2c(CCCC(=O)Nc3ccc(C(C)C)cc3)nnc12	none
COc1ccc(N(Cc2ccccc2)S(=O)(=O)c2cccc(C(=O)NCC3CCCO3)c2)cc1 (stereo not drawn)	D1 antagonist -36.8
COc1ccccc1N/C=C/C(=C(C#N)C#N)N(C)C	none
COc1ccc(N(C(=O)c2cccc(C)c2)S(=O)(=O)c2ccc3c(c2)n(C)c(=O)n3C)cc1	none
O=C(CNC(=O)c1ccccc1)OC1CCCCC1	TRHR PAM 33
Cc1cccc(N2CCN(C(=O)c3cn(CC(C)C)c(=O)c4c3c3ccccc3n4C)CC2)c1C	none
CNC(=O)C1CCC(Cn2c(=O)c3sccc3n(CC(=O)Nc3ccc(C)c(F)c3)c2=O)CC1 (stereo not drawn)	none
O=C(CSc1ncnc2ccccc12)c1cccs1	D1 antagonist -54
CCOc1cc2c(cc1C(C)(C)C)NC(=O)CS2	D1 antagonist -85.1

Screening data as filed in PubChem BioAssay.
